NS1 function inh – influenza NS1 inhibition; Potency, µM (series often up to 46.1 µM), for the others: at the highest dose activity, positive = more growth; 0.4% of 270,000 active; also: potency is read from the fitted curve at half-maximal effect; actives are rising curves; nearly all actives have a fitted effect of over 50% in size
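Read-out: OD600 growth recovery of NS1-expressing budding yeast. Cells grown overnight at 30C in -URA glucose medium, washed, resuspended and diluted 1:100 in 2% galactose assay medium, pH 6.0. Same strain lacking NS1 served as positive control.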
CHX counter – counter-screen hit for Shiga toxin inhibitors, cycloheximide; cell reporter, cycloheximide protein synthesis inhibition counterscreen; 12% of 300,000 active; AID 2314; max response, %; in the data active = max response mostly above about 13%, no sharp cut-off; inactive = mostly below about 14%; also: read at 38.3 µM for the half of the compounds with a filed dose; 0% is about no effect
Pf growth 48h – P. falciparum growth inhibition at 48 hours (one generation). P. falciparum luciferase growth in erythrocytes, 48 h. Potency, µM (series often up to 28.7 µM), for the others: at the highest dose activity change, negative = inhibition, hits mostly inhibitors. 5.9% of 310,000 active. AID 504832; active = well fitted inhibition curve with a large enough effect; inconclusive = small, poorly fitted or top-dose-only effect, or another doubt; inactive = no such curve, though single readings can be large or run the other way; also: potency is read from the fitted curve at half-maximal effect; % is scaled to controls: 0 for no effect and ±100 for the full control effect
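A one-generation exposure of luciferase-tagged malaria parasites in RPMI 1640/Albumax erythrocyte culture, 37 C and 5% CO2. Inhibition is inferred from decreased luminescence after adding detection reagent.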
SARS PLpro yeast – blocks SARS-CoV papain-like protease in a yeast assay | Potency, µM (doses to about 32.9 µM), for the others: at the top dose activity, positive = growth rescue, usual class: activators | S. cerevisiae expressing SARS-CoV PLpro, growth rescue | 0.19% of 330,000 active; also: potency is read from the fitted curve at half-maximal effect; 0% is about no effect; nearly all actives have a fitted effect of over 55% in size
Shiga inhibitor – inhibitors of Shiga toxin in Vero cells; Vero cells, Shiga toxin protein synthesis inhibition reporter; inhibition, % at 38.7 µM; 9.2% of 290,000 active; in the data active = inhibition mostly above about 28%, no sharp cut-off; inactive = mostly below about 43%; also: 0% is about no effect
Pf growth 96h – inhibits malaria parasite growth, 96 h | 6.9% of 320,000 active | AID 504834 | P. falciparum luciferase reporter growth, 96 h | Potency, µM (highest dose often 28.7 µM), for inactives: at the top dose activity change, negative = inhibition, hits mostly inhibitors; active = well fitted inhibition curve with a large enough effect; inconclusive = small, poorly fitted or top-dose-only effect, or another doubt; inactive = no such curve, though single readings can be large or run the other way; also: potency is read from the fitted curve at half-maximal effect; % is scaled to controls: 0 for no effect and ±100 for the full control effect
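Infected RBCs, 2% Hct / 0.05% parasitemia final; luciferase-reporter P. falciparum; cpd 96 h, 37 C, 5% CO2; luciferase detection reagent; luminescence.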
The depositor's hits bear a star; i = inactive; u = inconclusive; x = no result given; [ ] = remark or other dose. This is a sample that favours compounds with a hit; in the whole collection about 21% have one here. Unless noted, calls follow the shape of the full dose curve.

SMILES	NS1 function inh	CHX counter	Pf growth 48h	SARS PLpro yeast	Shiga inhibitor	Pf growth 96h
Cc1nnsc1C(=O)Nc1ccccc1	4%	-1	-5%	2%	18	10µM*
O=C(Cn1cnc2cc(Cl)ccc2c1=O)Nc1ccc2c(c1)OCO2	-1%	5	21%	-5%	1	u
S=C(NCc1ccc(Cl)cc1)Nc1ccc(Cl)cc1Cl	14%	1	2%	-18%	-7	u
Cc1ccc(Cl)cc1N(Cc1ccc(C(=O)NCc2cccnc2)cc1)S(=O)(=O)c1ccccc1	-4%	-3	u	5%	-1	13µM*
O=C(O)CSCC(=O)N1CCN(c2nc3cc(Cl)ccc3s2)CC1	0%	8	0%	-1%	28	28%
N#Cc1cccc(NC(=O)CNc2cccc(S(=O)(=O)N3CCCCC3)c2)c1	x	x	15µM*	8%	x	u
O=C(OCC#CCSc1nnc(-c2cccc3ccccc23)o1)c1cccc2[nH]ccc12	x	x	u	-5%	x	10%
CC(C)CCC(CCNCc1ccccn1)c1ccc2c(c1)OCO2 (stereo unspecified)	2%	1	u	0%	-7	10µM*
CN(C)CCN(C(=O)c1ccc(S(=O)(=O)N(C)C)cc1)c1nc2cc3c(cc2s1)OCCO3	x	22*	86%	1%	41	192%
CCc1ccc(CN(C)C(=O)c2cc(COc3cc(C)c(Cl)c(C)c3)on2)nc1	-60%	-7	-13%	-9%	20	145%
CCn1cc(CNC(=O)c2ccc3nc(Cc4ccc(OC)cc4)oc3c2)cn1	-7%	20*	-9%	2%	15	u
CCOC(=O)c1c(-c2ccccc2)csc1NC(=O)/C(C#N)=C/c1ccc(O)c(OC)c1	13%	0	u	9%	2	u
CC1CCCN(c2ncnc3c2cnn3-c2ccc(Cl)cc2)C1 (stereo unspecified)	10%	62*	-5%	0%	60*	0%
Nc1nnc(SCCCOc2ccc(F)cc2)s1	6%	-2	-18%	0%	-23	u
O=C1CC(=C2c3ccccc3-c3ccccc32)C(=O)N1CCCCN1CCN(c2ccccc2)CC1	u	-1	4.1µM*	-29%	-10	6.6µM*
COCc1c(Br)c(C)nc2sc3c(=O)[nH]nnc3c12	-4%	0	-7%[0.00184 µM]	-2%	17	16%
NC(=O)c1c(NC(=O)c2ccccc2Cl)sc2c1CCC2	-7%	38*	51%	-3%	51*	u
CCN(CC)c1ncnc2c1ncn2Cc1c(Cl)cccc1Cl	-3%	-2	u	-4%	13	5%
COc1cc(/C=C/C(=O)O)cc(S(=O)(=O)N2CCc3ccccc32)c1OC	-1%	9	8%	0%	13	u
O=C(Nc1cccc(C(F)(F)F)c1)c1csc(-c2ccncc2)n1	5%	8	u	-3%	-2	u
CN1CCN(S(=O)(=O)c2cccc(C(=O)N(C)CC(=O)Nc3ccc(F)c(F)c3F)c2)CC1	x	x	u	4%	x	0%
Cc1ccc(C(=O)N(C)CC(=O)Nc2ccc(F)c(F)c2F)o1	x	6	-12%	-1%	15	-11%
Cc1ccc(C(=O)NC(=S)N2CCN(c3cc(C)ccc3C)CC2)cc1	19%	38*	u	6%	49*	-28%
COc1ccccc1Cn1nnc2c(=O)[nH]c(C3CCN(C(=O)c4ccc(C)cc4)CC3)nc21	-3%	20	u	-2%	-4	38%
O=C(Cc1ccc(Cl)c(Cl)c1)NNC(=S)NCC1CCCO1 (stereo unspecified)	7%	-2	4%	-7%	-3	u
SMILES	NS1 function inh	CHX counter	Pf growth 48h	SARS PLpro yeast	Shiga inhibitor	Pf growth 96h
Oc1ccc2ccccc2c1CNc1ccccn1	3%	22	13%	-1%	5	17%
Clc1nc(NCc2cccnc2)nc(N2CCOCC2)n1	5%	5	-21%	16%	-6	u
O=C(c1cc(-c2cccs2)nc2ccccc12)N1CCN(S(=O)(=O)c2cccc(F)c2)CC1	-5%	32*	u	-4%	30*	x
Cc1cccc(-n2ncc3c(NCCCN4CCCC4=O)ncnc32)c1	-11%	58*	104%	-2%	77*	8%
Cc1nnc(SCc2nc3ccccc3s2)n1-c1ccccc1	9%	30*	50%	11%	87*	u
CC(Oc1ccc2c(c1)oc(=O)c1ccccc12)C(=O)NCCN1CCOCC1 (stereo unspecified)	-19%	-2	16%	-4%	-4	-2%
Cn1cc(C=C2C(=O)NC(=O)NC2=O)c2ccccc21	3%	-3	12%	3%	-4	1%
OCC[C@@H]1C[C@@H](O)[C@H](O)[C@]2(CCc3ccccc3O2)O1	4%	0	23%	-3%	-9	44%
Cc1ccccc1C(=O)NC(=S)Nc1sc2c(c1C#N)CCCC2	u	11	9%	-6%	2	31%
COc1ccc(CNC(=O)c2nc(S(=O)(=O)Cc3ccccc3)ncc2Cl)cc1	18%	29*	25%	-8%	15	44%
COc1cccc(/C=C/C(=O)OCC(=O)c2c(N)n(C)c(=O)n(C)c2=O)c1	x	x	u	1%	x	u
CC(C)CC(=O)NC(=S)Nc1ccc(NC(=O)c2cccs2)cc1	-6%	0	x	7%	13	5.2µM*
CCOC(=S)SCC(=O)Nc1ncc(C)s1	-4%	39*	74%	2%	68*	259%
